PubChem BioAssay AID2546 (National Center for Advancing Translational Sciences (NCATS), 2010)
About 11,000 (3.5%) of roughly 310,000 compounds were called active. Another 8% or so got no clear call; they are omitted. What follows is part of a selection rich in actives, with near analogues and random picks from the rest. A number with no mark means an inactive call. Calls come from the whole dose curve; as a rule, active = well fitted inhibition curve with a large enough effect; inconclusive = small, poorly fitted or top-dose-only effect, or effect the other way; inactive = flat fitted curve, though single readings scatter.

Experiment: VP16 counterscreen qHTS for inhibitors of ROR gamma transcriptional activity;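 note: Gal4-VP16 expression switched on by copper sulfate through the metallothionein promoter; nearly all actives have a fitted effect of over 50% in size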
Settings: Drosophila S2 Gal4-VP16 UAS-luciferase, luminescence, 20 h; series mostly up to 53.6 µM; activity, negative = inhibition: at the top concentration
% is set by controls: 0 for no effect and ±100 for the full control effect; potency is the fitted concentration of half-maximal effect.

| SMILES | activity, negative = inhibition | Potency |
| --- | --- | --- |
| COc1ccc(C(=O)O/N=C(\N)Cc2ccc(Cl)cc2Cl)cc1OC | – | 7.08 µM (active) |
| CCC(C(=O)OC)n1cnc2scc(-c3ccc(C)cc3)c2c1=O (stereo not drawn) | -5.09% | – |
| O=C(O)c1ccc(/C=N/Nc2nc(N3CCCCC3)nc(N3CCCCC3)n2)cc1 | -5.92% | – |
| COc1cc(NC(=O)c2ccccc2)c(OC)cc1NC(=O)Cc1ccccc1 | -4.59% | – |
| Cc1ccc(C(=O)NCCN2CCOCC2)cc1C | 2.14% | – |
| Cc1cc(NC(=O)c2cnn3cccnc23)n(-c2ccccc2)n1 | -28.7% | – |
| Cc1ccc(-n2[nH]c(C)c(/C=N/NC(=O)c3cccc([N+](=O)[O-])c3)c2=O)cc1C | – | 0.891 µM (active) |
| O=S(=O)(NCc1ccco1)c1cnc(Cl)c(Cl)c1 | -1.39% | – |
| CC(=O)Nc1ccc(S(=O)(=O)NC2Cc3ccccc3C2)cc1 | 4.49% | – |
| O=C(Nc1ccc(C(=O)O)cc1)/C(=C/c1ccc([N+](=O)[O-])cc1)NC(=O)c1ccccc1 | 2.72% | – |
| COc1cccc(CCNC(=O)c2cccc(NC(=O)C3=C(C)OCCS3)c2)c1 | -17.2% | – |
| CC1CC(C)CN(c2ccc(S(=O)(=O)N3CCOCC3)cc2)C1 (stereo not drawn) | -4.83% | – |
| COC(=O)COc1ccc(S(=O)(=O)Nc2ccc(NC(C)=O)cc2)cc1 | -5.35% | – |
| COc1ccc(CNC(=O)c2c[nH]c3c(OC)cc(OC)cc3c2=O)cc1 | 2.18% | – |
| O=C(/C=C/c1ccc(Cl)cc1)NCCCn1ccnc1 | 9.13% | – |
| CCCN1C2CCCC1CC(NC(=O)NC13CC4CC(CC(C4)C1)C3)C2 (stereo not drawn) | -1.88% | – |
| COc1ccc(N(CC(=O)NCc2ccc(F)cc2)C(=O)CCC(=O)Nc2nccs2)cc1 | 1.53% | – |
| CCN(Cc1ccncc1)C(=O)CCc1ccccc1 | 2.93% | – |
| CC(=O)Nc1ccc(S(=O)(=O)N(C)c2nc3ccccc3nc2Cl)cc1 | 11.5% | – |
| COc1cc(NC(=O)C2=C(C)OCCS2)c(Cl)cc1C(=O)NCCN1CCN(C)CC1 | -7.6% | – |
| CCn1c(-c2ccoc2C)n[nH]c1=S | -27% | – |
| C/C(=N\NC(=O)c1nc(C)cc(C)n1)c1ccccc1 | -5.35% | – |
| COc1ccc(Cn2c(=S)[nH]c3cc(C(=O)NCCCN4CCOCC4)ccc3c2=O)cc1 | 2.27% | – |
| COc1cccc(/C=N/Nc2ccc(Cl)nn2)c1 | -15.1% | – |
| Cc1nc2ccccc2nc1N/N=C/c1ccc(O)cc1O | – | 15.8 µM (active) |
| Cc1ccc(/C=C2\SC(=S)N(CCC(=O)Nc3ccc(O)cc3)C2=O)cc1 | 7.84% | – |
| COc1ccc(C(C)NC(=O)C23CC4CC(CC(C4)C2)C3)cc1 (stereo not drawn) | -3.97% | – |

| SMILES | activity, negative = inhibition | Potency |
| --- | --- | --- |
| CC1=C(C(N)=O)C(c2ccc3c(c2)OCO3)n2nc(-c3cccc(C)c3)nc2N1 (stereo not drawn) | – | 20 µM (active) |
| COc1ccc(OCc2cn3c(C)cc(C)nc3n2)cc1 | -21.6% | – |
| Cc1ccc(S(=O)(=O)N2CCOCC2)cc1C(=O)NCc1ccc(F)cc1 | 3.52% | – |
| COc1ccccc1N1CC(C(=O)Nc2nnc(SCC(=O)NCC3CCCO3)s2)CC1=O (stereo not drawn) | -2.2% | – |
| CC(=O)N1CCN(c2ccc(NCc3ccc(C(C)C)cc3)cc2)CC1 | – | 1.12 µM (active) |
| Cc1sc2ncn(CC(=O)NCCCC(=O)N3CCN(c4ccccc4F)CC3)c(=O)c2c1C | -6.88% | – |
| O=C(NNS(=O)(=O)c1ccc([N+](=O)[O-])cc1)C1CCCCC1 | -5.42% | – |
| CC(C)NS(=O)(=O)c1ccc(OCC(=O)NC2CCCCCC2)cc1 | -4.5% | – |
| Cc1cc(=O)oc2c3c(cc(OCC(=O)NCc4ccccn4)c12)OC(C)(C)CC3 | -3.85% | – |
| O=C(Nc1ccc(N2CCOCC2)c(Cl)c1)c1ccc(S(=O)(=O)N2CCOCC2)cc1 | -8.97% | – |
| COc1ccc(-c2nn(-c3ccccc3)cc2/C=N/Nc2ccccn2)cc1OC | – | 8.91 µM (active) |
| Cn1c(SCC(=O)N2CCCC2)nnc1-c1ccc2c(c1)OCO2 | -12% | – |
| Cc1ccc(CNC(=O)CCS(=O)(=O)c2ccc3c(c2)CC(C)N3C(=O)C2CC2)o1 (stereo not drawn) | -9.65% | – |
| Cc1ccc(-c2nc3ccccc3[nH]c2=O)cc1 | -9.75% | – |
| O=C(NC(=S)N1CCCCC1c1cccnc1)c1ccccc1 (stereo not drawn) | – | 4.47 µM (active) |
| Cc1cc2nc(-c3ccc(NC(=O)c4cccnc4)cc3)oc2cc1C | 0.702% | – |
| COc1cccc(N2CCN(c3ccc4nnc(CCC(=O)N5CCN(C)CC5)n4n3)CC2)c1 | -6.09% | – |
| COc1cc2c(cc1OC)CN(C(=O)c1cc(S(=O)(=O)N3CCCCC3)ccc1Cl)CC2 | 6% | – |
| CCOC(=O)c1c(C)[nH]c2c1-c1ccccc1C(=O)C2=O | – | 2.82 µM (active) |
| Cc1cc(C(=O)NC2CC(C)(C)Cc3c2cnn3-c2ccccc2)n[nH]1 (stereo not drawn) | 20.9% | – |
| CC(C)[C@@H]1COC(c2cccc(C3=N[C@H](C(C)C)CO3)c2)=N1 | 5.4% | – |
| O=C(Nc1ccc(N2CCCC2=O)cc1)c1cncc(Br)c1 | 15.5% | – |
| CCC(=O)Nc1ccc(C(=O)Nc2ccc3c(c2)C(=O)N(CC2CCCO2)C3=O)cc1 (stereo not drawn) | -24.9% | – |
| O=C(Cc1cccs1)Nc1cccc(-c2nc3ccccc3[nH]2)c1 | 15.7% | – |
| COc1ccc(Cc2nnc(NC(=O)c3ccc(OC)cc3OC)s2)cc1 | 25.6% | – |
| CCOc1cc2[nH]c(=S)n(Cc3ccc(C(=O)N4CCN(C)CC4)cc3)c(=O)c2cc1OCC | -12.6% | – |
